Assay results: ChEMBL document CHEMBL3988442, “University of Dundee, Small-Polar-MMV Screening Library” (2021)
For some assays here: Results with a measured potency or affinity are listed apart.

What was measured:
Set-up in all cases: scale not given: direction of the effect not stated beside the values
[1] = target: Protein translocase subunit SecA (Escherichia coli (strain K12)) (UniProt P10408); test: Assay to Identify E. coli SecA ATPase Inhibitors; type: functional; details: 30 µM
[2] = target: T1, Ubiquitin-activating enzyme e1, putative (Leishmania donovani (strain BPK282A1)) (UniProt E9BSI1); test: Leishmania donovani Ubiquitin Activating Enzyme (LdE1); type: functional; details: 30 µM
T1 sequence (whole entry): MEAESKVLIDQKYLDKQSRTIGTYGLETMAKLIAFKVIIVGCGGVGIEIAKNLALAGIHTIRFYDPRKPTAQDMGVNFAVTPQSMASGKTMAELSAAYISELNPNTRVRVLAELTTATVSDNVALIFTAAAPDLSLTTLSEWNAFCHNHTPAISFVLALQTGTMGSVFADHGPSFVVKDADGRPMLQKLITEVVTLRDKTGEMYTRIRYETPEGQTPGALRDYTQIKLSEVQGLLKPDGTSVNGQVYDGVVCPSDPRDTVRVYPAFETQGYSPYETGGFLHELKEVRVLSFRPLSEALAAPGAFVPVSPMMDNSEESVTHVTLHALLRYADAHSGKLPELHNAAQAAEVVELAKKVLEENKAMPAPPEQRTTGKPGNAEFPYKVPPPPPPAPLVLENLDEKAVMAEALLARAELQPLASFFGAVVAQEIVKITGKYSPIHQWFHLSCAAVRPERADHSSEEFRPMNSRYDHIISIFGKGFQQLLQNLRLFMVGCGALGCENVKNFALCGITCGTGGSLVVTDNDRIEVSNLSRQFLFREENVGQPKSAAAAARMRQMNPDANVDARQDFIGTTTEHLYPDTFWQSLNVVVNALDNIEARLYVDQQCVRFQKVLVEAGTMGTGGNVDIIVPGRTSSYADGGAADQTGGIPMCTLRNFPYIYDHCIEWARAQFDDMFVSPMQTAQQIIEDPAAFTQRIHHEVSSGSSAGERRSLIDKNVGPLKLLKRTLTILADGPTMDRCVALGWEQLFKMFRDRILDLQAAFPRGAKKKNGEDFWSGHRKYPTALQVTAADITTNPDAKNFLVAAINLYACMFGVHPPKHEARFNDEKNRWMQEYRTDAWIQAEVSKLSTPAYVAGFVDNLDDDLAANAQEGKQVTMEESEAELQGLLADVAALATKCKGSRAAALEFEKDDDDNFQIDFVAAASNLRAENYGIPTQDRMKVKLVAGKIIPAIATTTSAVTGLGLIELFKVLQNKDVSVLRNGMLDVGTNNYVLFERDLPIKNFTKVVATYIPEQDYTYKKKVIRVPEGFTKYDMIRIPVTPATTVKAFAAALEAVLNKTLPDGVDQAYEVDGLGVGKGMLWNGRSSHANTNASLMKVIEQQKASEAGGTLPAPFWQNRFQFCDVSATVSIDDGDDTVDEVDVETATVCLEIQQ

[3] = target: AMP-activated protein kinase, AMPK (Homo sapiens) (UniProt P54646+O43741+P54619+Q9UGJ0+Q9Y478+Q13131+Q9UGI9); test: AMP-dependent Kinase enzyme assay. An in vitro enzyme assay that detects ADP turnover that is directly proportional to AMPK activity. This uses naive AMPK that is activated during the assay with MK-8722; type: functional; details: 30 µM
[4] = target: Sialic acid-binding Ig-like lectin 9 (Homo sapiens) (UniProt Q9Y336); test: Hs-Siglec9 ALPHAscreen SOP 20170721; details: 10 µM
Chain of Sialic acid-binding Ig-like lectin 9 (Homo sapiens) (Q9Y336 whole entry): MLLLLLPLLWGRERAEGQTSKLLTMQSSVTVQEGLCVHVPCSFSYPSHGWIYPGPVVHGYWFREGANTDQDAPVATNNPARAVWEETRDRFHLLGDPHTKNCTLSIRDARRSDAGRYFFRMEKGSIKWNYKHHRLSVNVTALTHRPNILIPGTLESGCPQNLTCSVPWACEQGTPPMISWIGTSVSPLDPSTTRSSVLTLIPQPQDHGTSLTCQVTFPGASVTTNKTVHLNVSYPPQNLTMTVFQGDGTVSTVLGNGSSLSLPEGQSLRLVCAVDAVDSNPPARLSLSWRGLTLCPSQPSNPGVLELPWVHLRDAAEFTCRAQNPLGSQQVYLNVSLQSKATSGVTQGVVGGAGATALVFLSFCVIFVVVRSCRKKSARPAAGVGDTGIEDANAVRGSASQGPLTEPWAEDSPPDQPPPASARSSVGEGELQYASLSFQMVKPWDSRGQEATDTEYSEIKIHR

Trypanosoma cruzi = test: Trypanosoma cruzi phosphomannomutase and mannose-1-phosphate guanylyltransferase assay; type: functional; details: 10 µM
[5] = target: T2, Arginase-2, mitochondrial (Homo sapiens) (UniProt P78540); test: in vitro enzyme assay to detect the production of urea directly proportional to the activity of Arginase II; type: functional; details: 33.3 µM; also: in the data most compounds retested in dose-response had high values
T2 sequence (whole entry): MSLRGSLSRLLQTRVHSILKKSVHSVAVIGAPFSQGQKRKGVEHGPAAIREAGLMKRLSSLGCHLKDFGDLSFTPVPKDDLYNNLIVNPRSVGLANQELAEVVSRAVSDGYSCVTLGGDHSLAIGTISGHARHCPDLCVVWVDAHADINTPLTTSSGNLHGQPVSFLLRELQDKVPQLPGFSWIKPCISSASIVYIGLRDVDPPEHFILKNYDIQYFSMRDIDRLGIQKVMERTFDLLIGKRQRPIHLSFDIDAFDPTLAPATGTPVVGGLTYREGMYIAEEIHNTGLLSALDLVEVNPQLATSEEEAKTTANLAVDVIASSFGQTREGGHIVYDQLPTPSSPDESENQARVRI

[6] = target: T3, Proteasome subunit beta (Trypanosoma cruzi) (UniProt O96673); test: Trypanosoma cruzi proteasome chymotrypsin-like activity (TcProtChymo) assay.; also: in the data most compounds retested in dose-response had high values; type: functional; details: 9.37 µM
T3 sequence (whole entry): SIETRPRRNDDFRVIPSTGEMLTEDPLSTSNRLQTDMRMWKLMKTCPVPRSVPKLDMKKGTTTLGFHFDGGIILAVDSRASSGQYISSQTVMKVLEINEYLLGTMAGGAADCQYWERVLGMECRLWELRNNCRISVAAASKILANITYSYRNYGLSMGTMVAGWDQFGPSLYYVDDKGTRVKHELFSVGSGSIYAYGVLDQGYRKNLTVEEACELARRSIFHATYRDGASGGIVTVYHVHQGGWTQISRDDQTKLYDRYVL

Homo sapiens = species on record: Homo sapiens; test: To identify inhibition of the IFN signalling (Jak-Stat) pathway via expression of an eGFP reporter gene under the control of an IFN-stimulated response element (ISRE) containing MxA promoter.; type: functional; details: 30 µM
[7] = target: T4, Tyrosyl-tRNA synthetase, putative (Trypanosoma cruzi (strain CL Brener)) (UniProt Q4DSP6); test: Trypanosoma cruzi tyrosyl tRNA synthetase (TcYRS) _High Tyrosine SOP; type: functional; details: 30 µM; also: in the data most compounds retested in dose-response had high values
T4 sequence (whole entry): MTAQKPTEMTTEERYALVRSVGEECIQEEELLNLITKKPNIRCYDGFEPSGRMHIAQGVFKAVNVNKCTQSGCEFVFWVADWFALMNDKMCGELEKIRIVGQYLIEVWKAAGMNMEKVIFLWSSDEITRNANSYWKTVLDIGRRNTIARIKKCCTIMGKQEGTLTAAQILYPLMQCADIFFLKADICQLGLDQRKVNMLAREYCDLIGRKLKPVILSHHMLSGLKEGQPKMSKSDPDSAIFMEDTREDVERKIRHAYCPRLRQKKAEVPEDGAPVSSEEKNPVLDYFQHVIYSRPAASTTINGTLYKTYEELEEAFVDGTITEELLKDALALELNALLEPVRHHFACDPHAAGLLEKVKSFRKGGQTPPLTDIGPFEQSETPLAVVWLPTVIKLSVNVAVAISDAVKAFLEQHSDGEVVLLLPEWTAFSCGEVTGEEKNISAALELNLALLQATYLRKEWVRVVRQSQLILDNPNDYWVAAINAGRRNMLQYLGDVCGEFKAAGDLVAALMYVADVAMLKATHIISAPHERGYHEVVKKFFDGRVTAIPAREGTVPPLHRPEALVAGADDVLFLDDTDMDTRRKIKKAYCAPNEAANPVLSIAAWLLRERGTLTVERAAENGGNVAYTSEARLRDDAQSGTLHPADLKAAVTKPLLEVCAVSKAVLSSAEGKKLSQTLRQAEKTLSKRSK

[8] = target: T4, Tyrosyl-tRNA synthetase, putative (Trypanosoma cruzi (strain CL Brener)); test: Trypanosoma cruzi tyrosyl tRNA synthetase (TcYRS) SOP; type: functional; details: 30 µM
[9] = target: Chromo domain-containing protein 1 (Saccharomyces cerevisiae (strain ATCC 204508 / S288c) (Baker's yeast)) (UniProt P32657); test: ScCHD-1 Enzyme Inhibition Assay; type: functional; details: 30 µM; also: in the data most compounds retested in dose-response had high values
Chain of Chromo domain-containing protein 1 (Saccharomyces cerevisiae (strain ATCC 204508 / S288c) (Baker's yeast)) (P32657 whole entry, the tested form may be a part): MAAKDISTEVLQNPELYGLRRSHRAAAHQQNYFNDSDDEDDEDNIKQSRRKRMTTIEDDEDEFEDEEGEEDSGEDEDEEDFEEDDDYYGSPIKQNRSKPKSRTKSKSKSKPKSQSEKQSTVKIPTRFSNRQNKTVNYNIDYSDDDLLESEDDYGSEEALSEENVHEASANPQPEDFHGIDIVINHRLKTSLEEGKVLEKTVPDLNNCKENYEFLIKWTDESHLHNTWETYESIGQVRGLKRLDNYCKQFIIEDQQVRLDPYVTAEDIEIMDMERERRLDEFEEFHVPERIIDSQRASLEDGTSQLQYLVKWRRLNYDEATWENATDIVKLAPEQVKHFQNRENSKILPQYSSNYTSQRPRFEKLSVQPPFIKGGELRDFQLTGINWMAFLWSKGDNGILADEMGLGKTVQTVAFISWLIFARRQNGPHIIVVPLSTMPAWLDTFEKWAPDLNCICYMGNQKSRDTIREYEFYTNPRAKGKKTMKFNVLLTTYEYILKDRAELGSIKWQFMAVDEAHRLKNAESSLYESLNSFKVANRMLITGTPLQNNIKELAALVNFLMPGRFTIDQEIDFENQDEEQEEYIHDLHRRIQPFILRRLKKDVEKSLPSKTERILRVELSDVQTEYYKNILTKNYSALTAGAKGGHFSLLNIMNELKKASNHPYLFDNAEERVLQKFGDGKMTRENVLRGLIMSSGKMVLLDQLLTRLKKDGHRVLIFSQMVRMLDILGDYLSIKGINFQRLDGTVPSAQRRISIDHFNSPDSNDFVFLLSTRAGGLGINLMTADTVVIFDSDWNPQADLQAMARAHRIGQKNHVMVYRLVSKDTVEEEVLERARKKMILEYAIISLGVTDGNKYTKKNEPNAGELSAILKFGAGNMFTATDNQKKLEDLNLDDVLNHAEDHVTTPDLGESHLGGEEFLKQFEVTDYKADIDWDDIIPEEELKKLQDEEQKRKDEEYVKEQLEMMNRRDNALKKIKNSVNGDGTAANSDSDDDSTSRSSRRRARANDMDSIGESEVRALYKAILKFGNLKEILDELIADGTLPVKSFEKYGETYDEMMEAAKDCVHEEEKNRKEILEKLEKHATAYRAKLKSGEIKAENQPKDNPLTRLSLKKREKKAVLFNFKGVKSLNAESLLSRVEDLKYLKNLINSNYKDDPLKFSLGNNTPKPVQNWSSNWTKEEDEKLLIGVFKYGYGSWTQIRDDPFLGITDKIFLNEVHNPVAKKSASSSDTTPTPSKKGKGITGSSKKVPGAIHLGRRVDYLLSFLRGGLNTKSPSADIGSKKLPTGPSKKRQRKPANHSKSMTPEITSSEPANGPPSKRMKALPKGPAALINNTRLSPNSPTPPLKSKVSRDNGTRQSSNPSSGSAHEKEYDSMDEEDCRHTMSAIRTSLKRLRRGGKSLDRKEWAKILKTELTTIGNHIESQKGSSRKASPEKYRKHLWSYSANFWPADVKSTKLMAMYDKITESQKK

Chain of Protein translocase subunit SecA (Escherichia coli (strain K12)) (P10408 whole entry): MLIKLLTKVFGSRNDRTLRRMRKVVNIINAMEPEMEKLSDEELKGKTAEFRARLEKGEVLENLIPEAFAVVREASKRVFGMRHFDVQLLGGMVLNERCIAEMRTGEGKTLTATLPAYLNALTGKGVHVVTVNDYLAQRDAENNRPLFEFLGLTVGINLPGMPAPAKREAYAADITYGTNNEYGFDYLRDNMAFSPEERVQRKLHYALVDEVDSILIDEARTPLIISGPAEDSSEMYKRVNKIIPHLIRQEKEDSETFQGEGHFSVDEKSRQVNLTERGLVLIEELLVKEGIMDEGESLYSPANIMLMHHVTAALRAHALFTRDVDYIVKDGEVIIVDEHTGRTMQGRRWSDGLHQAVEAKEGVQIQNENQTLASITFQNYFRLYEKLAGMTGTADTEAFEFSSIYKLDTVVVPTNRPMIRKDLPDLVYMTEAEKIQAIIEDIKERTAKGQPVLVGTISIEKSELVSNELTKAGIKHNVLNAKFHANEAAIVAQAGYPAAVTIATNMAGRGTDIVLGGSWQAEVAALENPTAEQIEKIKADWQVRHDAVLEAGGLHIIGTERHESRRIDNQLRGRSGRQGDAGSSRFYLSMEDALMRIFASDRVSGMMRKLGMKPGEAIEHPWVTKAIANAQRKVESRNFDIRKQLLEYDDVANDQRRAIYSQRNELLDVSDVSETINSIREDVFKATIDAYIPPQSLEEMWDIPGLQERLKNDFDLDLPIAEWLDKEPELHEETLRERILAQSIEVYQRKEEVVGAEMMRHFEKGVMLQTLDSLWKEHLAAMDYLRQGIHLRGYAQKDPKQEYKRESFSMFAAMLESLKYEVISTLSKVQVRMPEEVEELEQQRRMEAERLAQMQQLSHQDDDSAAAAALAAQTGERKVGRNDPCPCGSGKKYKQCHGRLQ

SMILES | Percent Effect [1] | Percent Effect [2] | Percent Effect [3] | Percent Effect [4] | Percent Effect (Trypanosoma cruzi) | Percent Effect [5] | Percent Effect [6] | Percent Effect (Homo sapiens) | Percent Effect [7] | Percent Effect [8] | Percent Effect [9]
CC(Cn1ccnc1)NC(=O)N1CCN(Cc2cccnc2)CC1 (configuration not stated) | -5% | 18.4% | -6.12% | 5.79% | 8.46% | -3.83% | 11.5% | 4.46% | 7.35% | 19.5% | -10.3%
C[S+]([O-])c1nncn1CC(=O)c1ccc(Cl)c(Cl)c1 (configuration not stated) | -5.28% | 8.11% | -4.71% | 15.3% | 5.57% | 2.73% | 4.38% | -5.62% | -4.3% | 1.24% | -5.11%
CC(=O)N1CCCN(C(=O)NCc2ccccn2)CC1 | -4.25% | 0% | 2.97% | 0.332% | -5.88% | 3.6% | 3.81% | 2.28% | 1.48% | -6.17% | 9.43%
Cc1cnc(CN(C)C2CCN(CC(=O)Nc3nncs3)C2)o1 (configuration not stated) | -0.539% | 22.8% | -11% | -8.69% | -2.74% | 1.14% | 5% | 5.59% | 12.3% | 21.5% | -9.12%
Cc1ccc(Cn2ccc(NS(C)(=O)=O)n2)cc1 | -6.83% | 5.2% | -4.69% | -0.383% | -2.46% | -5.52% | 9.32% | -2.78% | 3.23% | 13.6% | 1.11%
CCc1nnc2n1CCN(C(=O)c1cc3cc(F)ccc3[nH]1)C2 | -3.51% | 0% | 21% | 11.1% | 4.68% | -1.78% | 2.37% | -24.4% | 7.77% | 24.4% | -11.3%
Cc1cnccc1CN1C[C@@H](O)[C@H](Oc2ccccc2)C1 | 4.34% | -4.05% | 6.12% | 0.247% | 0.593% | 3.02% | 3.28% | 11.6% | 2.15% | -1.3% | -12.9%
CC(C)c1ccc(C(O)Cn2c(=O)c(C#N)cn(C3CC3)c2=O)cc1 (configuration not stated) | -0.117% | -2.63% | 7.18% | 0.134% | -6.39% | 4.21% | 0.334% | 1.74% | -1.47% | -2.44% | -2.6%
CCNc1cc2c(nn1)CCN(C(=O)c1cccc3c1OCCO3)C2 | -5.14% | 7.79% | -15.3% | 14.1% | 5.99% | -6.76% | 15.4% | 1.1% | 5.83% | 14.6% | -10.8%
c1cnnc(NCC2CN(CCN3CCCCC3)CCO2)c1 (configuration not stated) | -2.02% | -7.79% | 5.05% | 6.18% | 9.74% | -3.56% | 1.01% | -18.9% | 0.971% | 7.32% | -2.7%
Cc1ccc(C(=O)NC(C)CN2CCCC2=O)c(=O)[nH]1 (configuration not stated) | -6.8% | 5.48% | -5.61% | 0.134% | -2.94% | 0.455% | 12.8% | 18.2% | 1.07% | 2.5% | -0.198%
O=C(c1ccc[nH]1)N1CCC(c2nccn2Cc2ccncc2)CC1 | -3.39% | 13.7% | -1.71% | 5.74% | 7.05% | 14.1% | 8.7% | 11.4% | 5.38% | 10% | -6.61%
NC(=O)c1ccc(CN2CCCC(N3CCCC3)C2)cc1 (configuration not stated) | -3.01% | 18.9% | -3.31% | -0.296% | 2.54% | 5% | 23.8% | -1.33% | 7.92% | 15.8% | -6.1%
CCC(CC)C(O)CNC(=O)Nc1cc(C)nn1C (configuration not stated) | -6.46% | 5.06% | 0.487% | 6.21% | 6.7% | -1.9% | 5.16% | -23.6% | 1.48% | 16.5% | -6.04%
COc1ccc(C2Nc3cc(Cl)ccc3C3=NCCN32)cc1OC (configuration not stated) | -5.72% | 2.67% | 2.8% | 3.39% | 3.54% | -5.83% | 13.1% | 8.26% | 4.25% | 8.97% | -11.7%
Cc1nc(C2CCCN(C(=O)c3ccc(OCC4CC4)cc3)C2)no1 (configuration not stated) | -11% | 15.8% | -2.79% | 21.9% | 10.9% | 3.24% | 7.19% | 0.288% | 5.42% | 25.9% | -8.85%
CCOCC1CN(C(=O)c2cscn2)Cc2nnn(CC3CC3)c21 (configuration not stated) | -0.829% | 10.8% | 1.84% | -5.91% | 0.88% | 4.14% | 18.4% | -1.13% | 2.16% | 7.69% | -1.63%
CN(C)C1CCN(C(=O)NCc2ccccc2Cn2cncn2)CC1 | -2.11% | 10.8% | -1.1% | 10.9% | 7.72% | 6.19% | 12.2% | 18.3% | 7.94% | 17.1% | -1.22%
Cc1nccn1C1CCCN(C(=O)c2ccc3c(c2)COC3)C1 (configuration not stated) | -0.738% | -2.7% | -1% | 7.4% | 3.44% | 0.554% | -5.39% | -3.77% | 4.95% | 13.4% | -0.0787%
Cc1cccc(C(=O)NC(CN2CCCC2=O)c2ccccc2)n1 (configuration not stated) | -2.94% | 13.2% | -3.02% | 7.02% | 5.83% | 6.13% | 8.35% | -4.47% | 5.39% | 21.9% | -10.3%
CN(C)CC(=O)N1C[C@@H]2CC[C@H](Oc3ccccc3Cl)[C@@H]2C1 | -5.55% | -4.05% | 9.46% | 5.31% | -2.17% | -3.48% | -2.5% | 6.65% | -1.07% | 3.9% | 9.09%
COc1ccc(NC(=O)Cn2nc(C)ccc2=O)cc1OC | -3.84% | -1.33% | 2.94% | 4.69% | -0.786% | -5.46% | 7.39% | -3.33% | 3.17% | 5.13% | 0.459%
